Source: PubChem (National Center for Advancing Translational Sciences (NCATS))
G9a block – blocks human histone lysine methyltransferase G9a | G9a H3K9 monomethylation, AlphaScreen, 2 h | Potency, µM (doses to about 102 µM), most hits filed as inhibitors | 8.8% of 350,000 active; note: nearly all actives have a fitted effect of over 75% in size
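AlphaScreen read-out: biotin-H3K9 peptide (500 nM) methylation by 20 nM enzyme with 20 uM SAM, 2 h at room temperature after 15 min compound preincubation; anti-monomethyl H3K9 antibody plus donor/acceptor beads, 10 min dark.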
L3MBTL1 inh – L3MBTL1 (human) inhibition | Q9Y468 | AlphaScreen L3MBTL1–H3K9me1 peptide binding | Potency, µM (top dose mostly 57.1 µM), hits mostly inhibitors | 0.66% of 230,000 active | AID 485360; note: nearly all actives have a fitted effect of over 60% in size
Target sequence (Q9Y468 whole entry, looked up): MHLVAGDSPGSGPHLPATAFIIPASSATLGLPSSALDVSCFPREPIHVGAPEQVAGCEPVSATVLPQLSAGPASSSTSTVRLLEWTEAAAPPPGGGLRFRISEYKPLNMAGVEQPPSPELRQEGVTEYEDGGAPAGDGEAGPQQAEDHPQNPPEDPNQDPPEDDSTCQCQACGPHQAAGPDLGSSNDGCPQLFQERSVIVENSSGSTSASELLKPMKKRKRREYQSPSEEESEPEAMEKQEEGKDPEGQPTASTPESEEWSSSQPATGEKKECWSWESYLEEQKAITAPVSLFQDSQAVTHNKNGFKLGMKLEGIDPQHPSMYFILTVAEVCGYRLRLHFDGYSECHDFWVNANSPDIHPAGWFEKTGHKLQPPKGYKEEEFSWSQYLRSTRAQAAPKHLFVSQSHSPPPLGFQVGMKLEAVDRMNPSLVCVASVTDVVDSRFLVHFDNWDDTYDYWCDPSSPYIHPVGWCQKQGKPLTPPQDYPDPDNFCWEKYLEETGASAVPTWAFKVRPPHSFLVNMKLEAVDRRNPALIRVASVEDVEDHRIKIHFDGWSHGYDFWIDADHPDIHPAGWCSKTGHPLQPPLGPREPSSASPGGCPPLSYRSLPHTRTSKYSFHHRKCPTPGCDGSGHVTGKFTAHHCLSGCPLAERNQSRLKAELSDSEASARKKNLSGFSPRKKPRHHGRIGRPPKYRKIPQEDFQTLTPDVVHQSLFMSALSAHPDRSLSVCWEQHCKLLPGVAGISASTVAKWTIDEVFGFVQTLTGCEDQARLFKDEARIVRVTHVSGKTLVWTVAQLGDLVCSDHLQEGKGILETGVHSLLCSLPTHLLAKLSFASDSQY
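Displacement of a biotinylated histone H3(1-15) peptide monomethylated at Lys9 (75 nM) from L3MBTL1 (50 nM) was measured by AlphaScreen after a 30 min room-temperature compound incubation; cefsulodin titration served as intraplate control.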
HP1b binding inh – blocks HP1-beta chromodomain binding to methylated histone tails | AID 540317 | P83916 | 0.56% of 390,000 active | AlphaScreen HP1-beta / biotin-H3K9me3 peptide binding | Potency, µM (highest dose often 114 µM), hits mostly inhibitors; note: nearly all actives have a fitted effect of over 70% in size
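AlphaScreen: HP1-beta (50 nM) preformed 30 min with biotin-H3(1-18)K9me3 peptide (50 nM) in PBS pH 7.4, 0.01% Tween-20. Compound added for 30 min at RT, then streptavidin donor/nickel chelate acceptor beads (10 ug/mL) for 30 min.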
Sfp inh – Sfp phosphopantetheinyl transferase inhibition | 3.5% of 310,000 active | Potency, µM, actives largely listed as inhibitors | Q9F4F7 | Biochemical Sfp PPTase activity, qHTS;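 note: the enzyme is Sfp with the accession as filed and its product quenches rhodamine fluorescence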
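Compounds were incubated with enzyme (final 15 nM) for 15 min at room temperature before substrate addition started the reaction. Fluorescence at 525 nm excitation, 598 nm emission was recorded immediately and after 30 minutes.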
JMJD2A Tudor – JMJD2A Tudor domain (human) inhibition. O75164. AlphaScreen JMJD2A-Tudor / H3K4me3 peptide binding. Potency, µM (top dose mostly 114 µM), actives largely listed as inhibitors. 4.4% of 390,000 active; note: nearly all actives have a fitted effect of over 50% in size
BAZ2B block – inhibitors of human BAZ2B bromodomain; Q9UIF8; AlphaScreen BAZ2B-H3K14Ac peptide displacement; Potency, µM (highest dose often 114 µM), most hits filed as inhibitors; 4.4% of 360,000 active; note: nearly all actives have a fitted effect of over 60% in size
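Multi-concentration screen (max 110 uM) measuring displacement of acetylated histone H3 peptide from BAZ2B by AlphaScreen, using 50 nM protein, 50 nM peptide and 10 ug/mL streptavidin donor plus Ni-chelate acceptor beads.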
Of the large screens only hits and unclear results are named; the others gave an inactive call; ! = not confirmed by another sample. Shown are actives, neighbours in structure and some others; about 12% of the full set was active somewhere. Calls come from the whole dose curve; as a rule, active = well fitted curve in the direction sought with a large enough effect; inconclusive = small, poorly fitted or top-dose-only effect, or another doubt; inactive = no such curve, though single readings can be large; an effect the other way counts as inactive or inconclusive.

O=C1CN(C(=O)c2ccc(Br)o2)C(c2ccccc2)c2cc(Cl)ccc2N1 (configuration not stated)	G9a block 56µM, Sfp inh inconclusive, BAZ2B block inconclusive
O=C(N/N=C/c1ccc(Br)s1)c1cccnc1	none
Cc1ccc(S(=O)(=O)N2CCCCC2C(=O)Nc2ccc(N(C)C)cc2)cc1 (configuration not stated)	HP1b binding inh inconclusive, JMJD2A Tudor 50µM (no result: G9a block, Sfp inh, BAZ2B block)
CC(C)(C)c1ccc(OCC(=O)NNC(=O)CCc2ccccc2)cc1	none
COc1cc(C(=O)Nc2ccc(N3CCOCC3)cc2)ccc1OCc1c(C)noc1C	G9a block 50µM
CCOC(=O)C(C)Sc1nc2c(c(=O)[nH]c(=O)n2C)n1CCc1ccccc1 (configuration not stated)	G9a block inconclusive
Cc1ccc(CNC(=O)c2cccc(-n3cnc4cccnc43)c2)cc1	none (no result: L3MBTL1 inh, Sfp inh)
Oc1ccc(-c2csc(-c3ccccc3)n2)cc1O	G9a block inconclusive, HP1b binding inh inconclusive, Sfp inh 56.2µM, JMJD2A Tudor 39.8µM, BAZ2B block 56.2µM
CCc1ccccc1NC(=O)c1cc(-c2ccco2)on1	G9a block 40µM (no result: L3MBTL1 inh)
COCCN(C(=O)CSc1nc2ccc(OC)cc2[nH]1)c1c(N)n(Cc2ccccc2)c(=O)[nH]c1=O	G9a block 20µM (no result: Sfp inh)
Cc1cc(-c2ccccc2)nc(SCC(=O)c2cccc([N+](=O)[O-])c2)n1	BAZ2B block inconclusive
COC(=O)c1ccccc1NC(=S)NC(=O)COc1ccccc1	G9a block inconclusive
Cc1cc(OCCOCCN(C)CCO)cc(C)c1Cl	none
COc1ccc(C2CC(=O)N(Cc3cccc(C)c3)c3c2c(C)nn3-c2nc(C)cc(C)n2)c(OC)c1 (configuration not stated)	none (no result: L3MBTL1 inh, Sfp inh)
CCOc1cc(N2CCOCC2)c(OCC)cc1NC(=O)c1cccc(N(C)C)c1	G9a block 44.7µM, HP1b binding inh inconclusive, JMJD2A Tudor inconclusive, BAZ2B block 39.8µM
O=C(Nc1ccccc1C(=O)N1CCN(Cc2ccccc2)CC1)c1ccccn1	G9a block 14.1µM, JMJD2A Tudor inconclusive
O=C(O)C1CC(C(=O)O)SS1 (configuration not stated)	JMJD2A Tudor 31.6µM (no result: G9a block, L3MBTL1 inh, Sfp inh, BAZ2B block)
O=C(CC1N=C2c3ccccc3N=C(SCc3cccc(Cl)c3)N2C1=O)NCCc1ccccc1 (configuration not stated)	none (no result: L3MBTL1 inh, Sfp inh)
CC(C)n1nnnc1C(c1ccc(F)cc1)N1CCN(C2CCCC2)CC1 (configuration not stated)	G9a block 79µM, BAZ2B block inconclusive
CC(=O)NCCNc1nc(-c2cccc(C#N)c2)nc2ccccc12	none (no result: L3MBTL1 inh, HP1b binding inh, JMJD2A Tudor, BAZ2B block)
O=C1c2ccccc2C2=Nc3ccccc3SC(c3ccc(Cl)cc3)C12 (configuration not stated)	G9a block 11µM, HP1b binding inh inconclusive, JMJD2A Tudor inconclusive, BAZ2B block 10µM
COC(=O)/C(C#N)=C1/C=Cc2ccccc2N1C	none
O=S(=O)(c1ccccc1)c1nnn2c1nc(NC1CCCCC1)c1sccc12	none (no result: L3MBTL1 inh, Sfp inh)
Cc1cc(Cl)cc(Br)c1OCCCNCC(C)O (configuration not stated)	none
CSc1ccc(C2c3[nH]c4ccccc4c3CCN2C(=O)c2cc(C)n(C)n2)cc1 (configuration not stated)	L3MBTL1 inh inconclusive, BAZ2B block inconclusive (no result: G9a block, HP1b binding inh, JMJD2A Tudor)
Cc1ccc(-c2cc(C(=O)N3CCN(c4ccc(O)cc4)CC3)c3ccccc3n2)cc1	HP1b binding inh inconclusive, JMJD2A Tudor 28.2µM (no result: G9a block, Sfp inh, BAZ2B block)
C=CCOc1cccc(C2/C(=C(\O)c3ccc4c(c3)OCCO4)C(=O)C(=O)N2Cc2cccnc2)c1 (configuration not stated)	JMJD2A Tudor inconclusive, BAZ2B block 50µM (no result: G9a block, L3MBTL1 inh)
CCc1nc(SCC(=O)c2cccc([N+](=O)[O-])c2)n[nH]1	G9a block inconclusive, HP1b binding inh inconclusive, Sfp inh inconclusive, JMJD2A Tudor 40µM
CCN1CCN(C(=O)C(=O)c2cn(CC(=O)N3CCCCCC3)c3ccccc23)CC1	G9a block 50.1µM (no result: L3MBTL1 inh)
CCNc1ccc(S(=O)(=O)NCCN(C)C)cc1[N+](=O)[O-]	none (no result: BAZ2B block)
CN(C)S(=O)(=O)c1cccc(NC(=O)c2cc(=O)[nH]c(=O)[nH]2)c1	G9a block 1.1µM, Sfp inh inconclusive, JMJD2A Tudor inconclusive, BAZ2B block inconclusive (no result: L3MBTL1 inh)
Cn1c(-c2ccc(S(=O)(=O)N3CCCC3)cc2)csc1=Nc1ccc(Cl)c(Cl)c1	G9a block inconclusive, HP1b binding inh inconclusive, JMJD2A Tudor 50µM (no result: L3MBTL1 inh, Sfp inh)
CC(C)(C)OC(=O)N[C@@H](CCCCNC(=O)OCc1ccccc1)c1nnc([C@H](CCCCNC(=O)OCc2ccccc2)NC(=O)OC(C)(C)C)o1	none (no result: L3MBTL1 inh)
O=C1/C(=C/c2ccc(F)cc2)SC(=S)N1Nc1ncc(C(F)(F)F)cc1Cl	G9a block 45µM, Sfp inh 50µM, JMJD2A Tudor 63µM (no result: L3MBTL1 inh)
COc1ccc(C(c2nnnn2Cc2ccccc2)N2CCN(c3ccccc3)CC2)cc1 (configuration not stated)	BAZ2B block 79µM (no result: L3MBTL1 inh)
Cc1ccc2[nH]c(-c3cccc(F)c3)cc(=O)c2c1	G9a block 0.28µM!
O=C(CCCc1nc2ccccc2s1)Nc1ccccc1	none (no result: L3MBTL1 inh)
Cc1noc(C)c1COc1ccccc1C(=O)N(C)CC(=O)Nc1ccc(Cl)c(Cl)c1	none (no result: Sfp inh)
CC(=O)c1ccc(N2CCN(CC(=O)N(CC(C)C)c3c(N)n(CC(C)C)c(=O)[nH]c3=O)CC2)cc1	none (no result: L3MBTL1 inh)
CCOc1cc(/C=C2/NC(=O)N(CC(=O)Nc3cccc(C)c3)C2=O)ccc1OCC(N)=O	JMJD2A Tudor 56µM
CC1CCCCN1CCCOC(=O)c1ccccc1 (configuration not stated)	G9a block inconclusive (no result: L3MBTL1 inh, HP1b binding inh, JMJD2A Tudor, BAZ2B block)
COCCNC(=O)C1(C(F)(F)F)C/C(=C\Cc2ccccc2)CCCO1 (configuration not stated)	none (no result: G9a block, L3MBTL1 inh, BAZ2B block)
O=C(Nc1ccc(N2CCOCC2)cc1)Nc1ccc2nc(-c3ccco3)c(-c3ccco3)nc2c1	G9a block 1.78µM, L3MBTL1 inh inconclusive, Sfp inh 10µM, JMJD2A Tudor inconclusive
CCN(CC)S(=O)(=O)c1ccc2nc(CCl)[nH]c2c1	G9a block 50µM
